{"source": "PubChem BioAssay (NCATS)", "note": "Records with an inconclusive call do not appear. Where a call stands in place of a potency, no number is given. The source made the active and inactive calls. Calls come from the whole dose curve; as a rule, active = well fitted inhibition curve with a large enough effect; inconclusive = small, poorly fitted or top-dose-only effect; inactive = flat fitted curve, though single readings scatter.", "data": [{"biological_target": "Calcium and integrin-binding protein 1 (Homo sapiens) (UniProt Q99828)", "sequence (Q99828 whole entry, looked up)": "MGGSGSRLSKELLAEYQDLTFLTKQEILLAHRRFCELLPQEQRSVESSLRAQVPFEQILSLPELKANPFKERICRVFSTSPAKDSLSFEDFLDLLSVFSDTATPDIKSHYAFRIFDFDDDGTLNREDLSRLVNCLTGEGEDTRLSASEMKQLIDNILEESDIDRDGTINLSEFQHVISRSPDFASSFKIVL", "experiment": "Primary qHTS for Identification of Calcium Integrin Binding Protein 1 (CIB1) Competitor (AID 1508620);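 note: GST tagged CIB1 binding a fluorescein labelled alphaIIb integrin peptide tracer; top concentration of the series differs between compounds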", "details": "CIB1-GST / FITC-alphaIIb peptide fluorescence polarization; series mostly up to 114 µM", "procedure,_shortened": "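Fluorescence polarization competition: CIB1-GST (1 uM final) preincubated with compound 15 min at room temperature, then FITC-labeled alphaIIb peptide (100 nM final) added for another 15 min. Polarization read at Ex 480/Em 540.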", "values": [{"molecule": "COc1ccnc(NC(=S)N2CCN(c3ncc(C(F)(F)F)cc3Cl)CC2)c1", "Potency": "inactive"}, {"molecule": "N#Cc1nc(Nc2cccc([N+](=O)[O-])c2)nc(NC2CCCC2)n1", "Potency": "inactive"}, {"molecule": "O=[S+]([O-])(/C=C/c1nc(Nc2cc(F)cc(F)c2)c2ncn(CC(F)F)c2n1)c1ccccc1", "Potency": "inactive"}, {"molecule": "CCn1cnc2c(NCCc3cccnc3)nc(C#N)nc21", "Potency": "inactive"}, {"molecule": "c1nc(NCc2ccoc2)c2cc(-c3ccc4c(c3)OCO4)ccc2n1", "Potency": "inactive"}, {"molecule": "Cc1cc(C)nc(NC(=S)N2CCN(c3ccc4cnccc4c3)CC2)c1", "Potency": "inactive"}, {"molecule": "N#Cc1ccccc1CNc1nc2ncc(Br)cc2[nH]1", "Potency": "inactive"}, {"molecule": "Brc1ccc(-c2csc(N3CCNCC3)n2)cc1", "Potency": "inactive"}, {"molecule": "NC(=O)c1c(NC(=O)c2ccncn2)sc2c1CCCC2", "Potency": "inactive"}, {"molecule": "O=C1c2ccccc2C(=O)N1c1cncc2ccccc12", "Potency": "inactive"}, {"molecule": "CC(=O)N1CCN(c2ccc(NCc3ccc(-c4ccc(Br)cc4)o3)cc2)CC1", "Potency": "inactive"}, {"molecule": "O=C1CC(c2ccccc2)CC2=C1C1(CCCC1)N=C(Nc1nc3ccccc3o1)N2", "note": "(stereo not given)", "Potency": "inactive"}, {"molecule": "COc1ccc(C(=O)c2ccc(-c3no[n+]([O-])c3C#N)cc2)cc1", "Potency": "inactive"}, {"molecule": "CC(C)(C)Cc1nnc(NC(=O)CSc2ccccc2)s1", "Potency": "inactive"}, {"molecule": "Cc1ccc(NC(=O)c2cnn3c(-c4ccccc4)cc(C)nc23)cc1", "Potency": "inactive"}, {"molecule": "Cc1ccc(S(=O)(=O)Nc2ccc(NS(=O)(=O)c3ccc(C)cc3)c3ncccc23)cc1", "Potency": "inactive"}, {"molecule": "Cc1cc(C)n2ncc(C(=O)Nc3ccc(C(F)(F)F)cc3)c2n1", "Potency": "inactive"}, {"molecule": "COc1c(Cl)cccc1NC(=O)c1c(NC(=O)Cc2ccccc2)sc2c1CCCC2", "Potency": "inactive"}, {"molecule": "Cc1nnc(-c2cnn(C)c2N)n1CCCc1ccccn1", "Potency": "inactive"}, {"molecule": "O=C1c2ccccc2NC(c2ccccc2O)N1Cc1ccccc1", "note": "(stereo not given)", "Potency": "inactive"}, {"molecule": "Cc1ccnc(NC(=S)N2CCN(c3ccc4ccccc4n3)CC2)c1", "Potency": "inactive"}, {"molecule": "N#Cc1c(-c2ccco2)no[n+]1[O-]", "Potency": "inactive"}, {"molecule": "Cc1noc(Nc2sc3c(c2-c2nc4ccccc4s2)CCNC3)n1", "Potency": "inactive"}, {"molecule": "CC(C)(C)OC(=O)NCCCNc1ncnc2ccc(-c3ccc4c(c3)OCO4)cc12", "Potency": "inactive"}, {"molecule": "C#CCOc1ccc(C(C)=O)cc1-c1nnc2n1N=C(c1ccc(OC)c(OC)c1)CS2", "Potency": "inactive"}, {"molecule": "Cc1cc(-c2nnc3n2CCCCC3)c(C)n1-c1ccc([N+](=O)[O-])cc1", "Potency": "inactive"}, {"molecule": "O=C(NCc1ccccc1)C1CCN(c2nc(-c3ccc(Br)cc3)cs2)CC1", "Potency": "inactive"}, {"molecule": "CC1=C(C(=O)Nc2nnc(-c3ccccc3)s2)C(c2nn(C)cc2Cl)N=C(Nc2nc3ccccc3o2)N1", "note": "(stereo not given)", "Potency": "inactive"}, {"molecule": "O=C1c2ccccc2C(=O)N1c1cccnc1", "Potency": "inactive"}, {"molecule": "O=C(NC(c1ccco1)c1cc(Cl)c2cccnc2c1O)c1ccccc1", "note": "(stereo not given)", "Potency": "inactive"}, {"molecule": "O=[S+]([O-])(NC[C@H]1CCC[C@H](CN[S+](=O)([O-])c2c(F)cccc2F)C1)c1ccc2c(c1)OCCO2", "Potency": "inactive"}, {"molecule": "CCCC(C)NC(=O)Cn1nc(-c2ccc(C)cc2)ccc1=O", "note": "(stereo not given)", "Potency": "inactive"}, {"molecule": "Cc1ccc(CNc2cccc(N3CCCCC3)c2)cc1", "Potency": "inactive"}, {"molecule": "O=C(COC(=O)CNC(=O)c1ccccc1Cl)Nc1ccccc1Cl", "Potency": "inactive"}, {"molecule": "COc1cccc(C2c3c(ncn(-c4ccc(C)cc4)c3=N)Oc3ccc4ccccc4c32)c1", "note": "(stereo not given)", "Potency": "inactive"}, {"molecule": "Fc1ccc(-c2nc(-c3ccncc3)nc3ccccc23)cc1F", "Potency": "inactive"}, {"molecule": "Cc1cc(NS(=O)(=O)c2ccc3c(c2)CCC(=O)N3)ccc1F", "Potency": "inactive"}, {"molecule": "Cc1ccc(S(=O)(=O)Nc2cccc3ccc(C)nc23)cc1", "Potency": "inactive"}, {"molecule": "N#Cc1ccc(-c2ccc(NC(=O)c3cccs3)cn2)cc1", "Potency": "inactive"}, {"molecule": "O=C(CNC(=O)c1ccccc1)N[C@H](C(=O)Nc1cc(C(F)(F)F)ccc1Cl)c1ccccc1", "Potency": "inactive"}]}]}
